Data from the supplement of paper PMC8728848.
This is one part of a sample in which the strongest signals are shown more often than they occur.

How the values were obtained:
Test in all cases: glycan array binding signal (z-score within array); higher = stronger binding
Conditions in all cases: glycan notation: IUPAC condensed, linker removed; mutation: W10H
[1] = molecular target: Fuc(a1-2)Gal(b1-3)GalNAc(b1-3)Gal(a1-4)Gal(b1-4)Glc
In short: (§1)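 Glycan array binding is given as a within-array Z-score, which can be read as non-binding when negative. The arrays, 3228 of them, came from the Consortium for Functional Glycomics database and were retained only where the protein sequence was available. Z-scores were averaged across arrays of the same protein sequence at different concentrations or buffers and across linkers.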

[2] = molecular target: Fuc(a1-2)Gal(b1-3)[Fuc(a1-4)]GlcNAc
In short: as §1

[3] = molecular target: Fuc(a1-2)Gal(b1-4)[Fuc(a1-3)]GlcNAc(b1-3)Gal(b1-4)[Fuc(a1-3)]GlcNAc(b1-3)Gal(b1-4)[Fuc(a1-3)]GlcNAc
In short: as §1

[4] = molecular target: Fuc(a1-2)Gal(b1-4)[Fuc(a1-3)]GlcNAc(b1-3)[Neu5Ac(a2-6)Gal(b1-4)GlcNAc(b1-6)]Gal(b1-4)Glc
In short: as §1

[5] = molecular target: Fuc(a1-2)[Gal(a1-3)]Gal(b1-3)GlcNAc(b1-3)GalNAc
In short: as §1

[6] = molecular target: Fuc(a1-2)[Gal(a1-3)]Gal(b1-3)GlcNAc(b1-6)GalNAc
In short: as §1

[7] = molecular target: Fuc(a1-2)[Gal(a1-3)]Gal(b1-4)GlcNAc(b1-2)Man
In short: as §1

[8] = molecular target: Fuc(a1-2)[Gal(a1-3)]Gal(b1-4)GlcNAc(b1-3)[Fuc(a1-2)[Gal(a1-3)]Gal(b1-4)GlcNAc(b1-6)]GalNAc
In short: as §1

[9] = molecular target: Fuc(a1-2)[GalNAc(a1-3)]Gal(b1-3)GalNAc(b1-3)Gal(a1-4)Gal(b1-4)Glc
In short: as §1

[10] = molecular target: Fuc(a1-3)[Gal(b1-4)]GlcNAc(b1-2)Man(a1-3)[Fuc(a1-3)[Gal(b1-4)]GlcNAc(b1-2)Man(a1-6)]Man(b1-4)GlcNAc(b1-4)[Fuc(a1-6)]GlcNAc
In short: as §1

[11] = molecular target: Fuc(a1-3)[Gal(b1-4)]GlcNAc(b1-3)Gal(b1-4)[Fuc(a1-3)]GlcNAc
In short: as §1

[12] = molecular target: Fuc(a1-3)[Gal(b1-4)]GlcNAc(b1-3)GalNAc
In short: as §1

[13] = molecular target: Fuc(a1-3)[GalNAc(b1-4)]GlcNAc6S
In short: as §1

[14] = molecular target: Gal(a1-2)Gal
In short: as §1

[15] = molecular target: Gal(a1-3)Gal(b1-3)GlcNAc
In short: as §1

[16] = molecular target: Gal(a1-4)Gal(b1-4)Glc
In short: as §1

[17] = molecular target: Gal(a1-4)Gal(b1-4)GlcNAc(b1-3)Gal(b1-4)Glc
In short: as §1

[18] = molecular target: Gal(b1-2)Gal
In short: as §1

[19] = molecular target: Gal(b1-3)Gal
In short: as §1

[20] = molecular target: Gal(b1-3)GlcNAc(b1-2)Man
In short: as §1

[21] = molecular target: Gal(b1-3)GlcNAc(b1-3)Gal(b1-4)[Fuc(a1-3)]GlcNAc
In short: as §1

[22] = molecular target: Gal(b1-3)[GlcNAc(b1-6)]GalNAc
In short: as §1

[23] = molecular target: Gal(b1-4)GlcNAc(b1-2)Man(a1-3)[Gal(b1-4)GlcNAc(b1-2)Man(a1-6)]Man(b1-4)GlcNAc(b1-4)GlcNAc
In short: as §1

[24] = molecular target: Gal(b1-4)GlcNAc(b1-2)[Gal(b1-4)GlcNAc(b1-4)]Man(a1-3)[GlcNAc(b1-4)][Gal(b1-4)GlcNAc(b1-2)[Gal(b1-4)GlcNAc(b1-6)]Man(a1-6)]Man(b1-4)GlcNAc(b1-4)GlcNAc
In short: as §1

[25] = molecular target: Gal(b1-4)GlcNAc(b1-2)[Gal(b1-4)GlcNAc(b1-6)]Man(a1-6)[Gal(b1-4)GlcNAc(b1-2)Man(a1-3)]Man(b1-4)GlcNAc(b1-4)[Fuc(a1-6)]GlcNAc
In short: as §1

[26] = molecular target: Gal(b1-4)GlcNAc(b1-2)[Gal(b1-4)GlcNAc(b1-6)]Man(a1-6)[GlcNAc(b1-4)][Gal(b1-4)GlcNAc(b1-2)Man(a1-3)]Man(b1-4)GlcNAc(b1-4)GlcNAc
In short: as §1

[27] = molecular target: Gal(b1-4)GlcNAc(b1-3)Gal(b1-4)GlcNAc(b1-2)[Gal(b1-4)GlcNAc(b1-3)Gal(b1-4)GlcNAc(b1-6)]Man(a1-6)[Gal(b1-4)GlcNAc(b1-3)Gal(b1-4)GlcNAc(b1-2)Man(a1-3)]Man(b1-4)GlcNAc(b1-4)GlcNAc
In short: as §1

[28] = molecular target: Gal(b1-4)GlcNAc(b1-3)Gal(b1-4)GlcNAc(b1-6)[Gal(b1-3)]GalNAc
In short: as §1

[29] = molecular target: Gal(b1-4)GlcNAc(b1-3)[Fuc(a1-3)GlcNAc(b1-6)]Gal(b1-4)Glc
In short: as §1

[30] = molecular target: Gal(b1-4)GlcNAc(b1-6)GalNAc
In short: as §1

[31] = molecular target: Gal6S(b1-3)GlcNAc6S
In short: as §1

[32] = molecular target: Gal6S(b1-4)Glc
In short: as §1

[33] = molecular target: Gal6S(b1-4)GlcNAc
In short: as §1

[34] = molecular target: GalNAc(a1-3)Gal
In short: as §1

[35] = molecular target: GalNAc3S(b1-4)GlcNAc3S
In short: as §1

[36] = molecular target: GlcA3S(b1-3)Gal(b1-4)GlcNAc(b1-3)Gal(b1-4)Glc
In short: as §1

[37] = molecular target: Man(a1-2)Man(a1-2)Man(a1-6)[Man(a1-3)]Man
In short: as §1

[38] = molecular target: Man(a1-2)Man(a1-3)[Man(a1-2)Man(a1-6)]Man
In short: as §1

[39] = molecular target: Man(a1-2)Man(a1-3)[Man(a1-2)Man(a1-6)]Man(a1-6)[Man(a1-2)Man(a1-2)Man(a1-3)]Man
In short: as §1

[40] = molecular target: Man(a1-2)Man(a1-3)[Man(a1-2)Man(a1-6)]Man(a1-6)[Man(a1-2)Man(a1-2)Man(a1-3)]Man(b1-4)GlcNAc(b1-4)GlcNAc
In short: as §1

[41] = molecular target: Man(a1-2)Man(a1-3)[Man(a1-6)]Man(a1-6)[Man(a1-2)Man(a1-3)]Man(b1-4)GlcNAc(b1-4)GlcNAc
In short: as §1

[42] = molecular target: Man(a1-2)Man(a1-6)[Man(a1-3)]Man(a1-6)[Man(a1-2)Man(a1-2)Man(a1-3)]Man
In short: as §1

[43] = molecular target: Man(a1-2)Man(a1-6)[Man(a1-3)]Man(a1-6)[Man(a1-2)Man(a1-2)Man(a1-3)]Man(b1-4)GlcNAc(b1-4)GlcNAc
In short: as §1

[44] = molecular target: Man(a1-3)[Man(a1-6)]Man
In short: as §1

[45] = molecular target: Man(a1-3)[Man(a1-6)]Man(a1-6)[Man(a1-2)Man(a1-3)]Man(b1-4)GlcNAc(b1-4)GlcNAc
In short: as §1

[46] = molecular target: Man(a1-3)[Man(a1-6)]Man(a1-6)[Man(a1-3)]Man(b1-4)GlcNAc(b1-4)GlcNAc
In short: as §1

[47] = molecular target: Man(a1-3)[Man(a1-6)]Man(b1-4)GlcNAc(b1-4)GlcNAc
In short: as §1

[48] = molecular target: Neu5Ac(a2-3)Gal(b1-3)GalNAc(b1-3)Gal(a1-4)Gal(b1-4)Glc
In short: as §1

[49] = molecular target: Neu5Ac(a2-3)Gal(b1-3)GalNAc(b1-4)Gal(b1-4)Glc
In short: as §1

[50] = molecular target: Neu5Ac(a2-3)Gal(b1-3)GlcNAc(b1-2)Man(a1-3)[GlcNAc(b1-4)][Neu5Ac(a2-3)Gal(b1-3)GlcNAc(b1-2)Man(a1-6)]Man(b1-4)GlcNAc(b1-4)GlcNAc
In short: as §1

[51] = molecular target: Neu5Ac(a2-3)Gal(b1-3)GlcNAc(b1-3)GalNAc
In short: as §1

[52] = molecular target: Neu5Ac(a2-3)Gal(b1-4)Glc
In short: as §1

[53] = molecular target: Neu5Ac(a2-3)Gal(b1-4)[Fuc(a1-3)]GlcNAc6S
In short: as §1

[54] = molecular target: Neu5Ac(a2-6)Gal(b1-4)GlcNAc(b1-3)Gal(b1-4)GlcNAc(b1-3)Gal(b1-4)GlcNAc
In short: as §1

[55] = molecular target: Neu5Ac(a2-8)Neu5Ac(a2-3)[GalNAc(b1-4)]Gal(b1-4)Glc
In short: as §1

[56] = molecular target: Neu5Ac(a2-8)Neu5Ac(a2-8)Neu5Ac(a2-8)Neu5Ac(a2-3)[GalNAc(b1-4)]Gal(b1-4)Glc
In short: as §1

[57] = molecular target: Neu5Gc(b2-6)Gal(b1-4)GlcNAc
In short: as §1

B1: Banana lectin (Musa acuminata) (protein)
chain: MNGAIKVGAHGGNGGSAFDMGPAYRIISVKIFSGDVVDGVDVTFTYYGKTETRHYGGSGGTPHEIVLQEGEYLVGMAGEVANYHGAVVLGKLGFSTNKKAYGPFGNTGGTPFSLPIAAGKISGFFGRGGKFLDAIGVYLEPLEHHHHHH
glycan array binding signal (z-score) [1]: -0.164
glycan array binding signal (z-score) [2]: -0.188
glycan array binding signal (z-score) [3]: -0.169
glycan array binding signal (z-score) [4]: -0.189
glycan array binding signal (z-score) [5]: -0.17
glycan array binding signal (z-score) [6]: -0.147
glycan array binding signal (z-score) [7]: -0.169
glycan array binding signal (z-score) [8]: -0.183
glycan array binding signal (z-score) [9]: -0.156
glycan array binding signal (z-score) [10]: -0.148
glycan array binding signal (z-score) [11]: -0.146
glycan array binding signal (z-score) [12]: -0.16
glycan array binding signal (z-score) [13]: -0.194
glycan array binding signal (z-score) [14]: -0.177
glycan array binding signal (z-score) [15]: -0.171
glycan array binding signal (z-score) [16]: -0.169
glycan array binding signal (z-score) [17]: -0.141
glycan array binding signal (z-score) [18]: -0.172
glycan array binding signal (z-score) [19]: -0.168
glycan array binding signal (z-score) [20]: -0.145
glycan array binding signal (z-score) [21]: -0.174
glycan array binding signal (z-score) [22]: -0.157
glycan array binding signal (z-score) [23]: -0.187
glycan array binding signal (z-score) [24]: -0.175
glycan array binding signal (z-score) [25]: -0.143
glycan array binding signal (z-score) [26]: -0.204
glycan array binding signal (z-score) [27]: -0.113
glycan array binding signal (z-score) [28]: -0.088
glycan array binding signal (z-score) [29]: -0.141
glycan array binding signal (z-score) [30]: -0.163
glycan array binding signal (z-score) [31]: -0.174
glycan array binding signal (z-score) [32]: -0.156
glycan array binding signal (z-score) [33]: -0.124
glycan array binding signal (z-score) [34]: -0.158
glycan array binding signal (z-score) [35]: -0.165
glycan array binding signal (z-score) [36]: -0.164
glycan array binding signal (z-score) [37]: 7.33
glycan array binding signal (z-score) [38]: 2.86
glycan array binding signal (z-score) [39]: 6.5
glycan array binding signal (z-score) [40]: 2.96
glycan array binding signal (z-score) [41]: 9.34
glycan array binding signal (z-score) [42]: 5.18
glycan array binding signal (z-score) [43]: 6.56
glycan array binding signal (z-score) [44]: 2.82
glycan array binding signal (z-score) [45]: 13.5
glycan array binding signal (z-score) [46]: 3.07
glycan array binding signal (z-score) [47]: 6.6
glycan array binding signal (z-score) [48]: -0.167
glycan array binding signal (z-score) [49]: -0.186
glycan array binding signal (z-score) [50]: -0.163
glycan array binding signal (z-score) [51]: -0.169
glycan array binding signal (z-score) [52]: -0.159
glycan array binding signal (z-score) [53]: -0.176
glycan array binding signal (z-score) [54]: -0.171
glycan array binding signal (z-score) [55]: -0.146
glycan array binding signal (z-score) [56]: -0.153
glycan array binding signal (z-score) [57]: -0.185
